The structures appear in SMILES notation.

Common to all, as to format: functional
The target of assay [1] is Solute carrier family 2, facilitated glucose transporter member 1 (Homo sapiens) (UniProt P11166). Nature of the assay: ST_JUDE_LEISH: Cytotoxicity at 2uM final concentration against transgenic Leishmania Mexicana promastigotes LmGLUT1 that are glucose transport deficient and complemented with the human glucose transporter GLUT1. Activity is measured by DNA content using SYBR green in vitro.

In assay [2] the target is Hexose transporter 1 (Plasmodium falciparum) (UniProt O97467). As to the kind of experiment: ST_JUDE_LEISH: Cytotoxicity at 2uM final concentration against transgenic Leishmania Mexicana promastigotes LmPfHT that are glucose transport deficient and complemented with the Plasmodium falciparum hexose transporter. Activity is measured by DNA content using SYBR green in vitro.

Assay [3] deals with Glucose transporter (Leishmania mexicana) (UniProt O61059). As to the kind of experiment: ST_JUDE_LEISH: Cytotoxicity at 2uM final concentration against transgenic Leishmania Mexicana promastigotes LmGT2 that are glucose transport deficient and complemented with the L. Mexicana glucose transporter 2. Activity is measured by DNA content using SYBR green in vitro.

Sequence of Solute carrier family 2, facilitated glucose transporter member 1 (Homo sapiens) (P11166 whole entry): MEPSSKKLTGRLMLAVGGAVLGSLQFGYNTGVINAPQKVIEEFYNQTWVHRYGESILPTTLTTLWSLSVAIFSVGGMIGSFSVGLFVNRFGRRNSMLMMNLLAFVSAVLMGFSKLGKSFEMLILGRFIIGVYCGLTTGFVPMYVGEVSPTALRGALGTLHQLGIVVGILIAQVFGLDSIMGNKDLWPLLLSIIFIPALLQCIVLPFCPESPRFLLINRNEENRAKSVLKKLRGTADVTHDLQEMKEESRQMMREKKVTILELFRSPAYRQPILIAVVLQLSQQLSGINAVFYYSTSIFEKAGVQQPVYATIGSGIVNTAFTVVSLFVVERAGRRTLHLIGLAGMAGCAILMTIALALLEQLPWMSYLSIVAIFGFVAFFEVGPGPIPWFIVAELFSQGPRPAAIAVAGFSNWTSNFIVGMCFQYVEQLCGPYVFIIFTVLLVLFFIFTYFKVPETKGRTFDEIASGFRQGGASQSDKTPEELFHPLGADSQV

On to `COc1ccc(-c2ccc(NC(=O)c3cccc(Cl)c3)cc2)cc1CN1CCCC1`, for which the results for the inhibition in assay [1], in assay [2] and in assay [3] were 11.7%, 2.9% and 4.28%, respectively.
The like results for `Nc1cccc(CNCc2ccc(-c3cccc(-c4nc5ccccc5[nH]4)c3)cc2)c1` were, in that order, 1.2%, 0.24% and -0.54%.
The like results for `Cc1cc(NC(=O)c2cccs2)ccc1OC1CCN(Cc2ccc(F)cc2)C1` (stereo not drawn) were, in that order, 0.09%, 0.19% and 1.92%.
The like results for `COc1ccc(Br)cc1/C=C/C(=O)Nc1ccc2c(c1)CCCN(C)C2` were, in that order, 0.84%, 3.78% and 3.56%.
With `C=C(C)Cn1cc(C2CCN(CCN3CCC(CNC(=O)c4ccc(-c5ccc(C#N)cc5)cc4)CC3)CC2)c2ccccc21`, the inhibition – broadly, the relative decrease from the control value, in per cent – was determined as 7.94% in assay [1], 4.28% in assay [2] and 5.17% in assay [3].
On to `Cc1cc2c(NC(=O)NC3CCN(CCc4cccc(Cl)c4)CC3)cccc2cn1`, for which the inhibition in assay [1] was -1.26%; in assay [2] it was 1.1%; in assay [3], -3.28%.
The like results for `O=C(/C=C/c1ccc(Cl)c(Cl)c1)NCCCCCN1CCCN(C(=O)Nc2cc(Cl)cc(Cl)c2)CC1` were, in that order, 3.31%, 3.85% and 6.4%.
The like results for `CC1CCN(C(=O)C(Cc2c[nH]c3ccccc23)NS(=O)(=O)c2ccc(Cl)cc2)CC1` (stereo not drawn) were, in that order, 0.31%, 1.31% and -0.09%.
Turning to `Cc1ccc(Nc2nc(C)cc(NCc3ccc(-n4ccnc4)cc3)n2)cc1`, the inhibition turned out to be 5.83% in assay [1], 10.8% in assay [2] and 10.4% in assay [3].
For `O=c1cc(NCCCNCc2ccc(Cl)c(Cl)c2)[nH]c2ccc(C(F)(F)F)cc12`, the inhibition in assay [1] stood at 2.13%; in assay [2], 1.67%; in assay [3], 2.08%.
Turning to `COCc1ccc(CN2CCC(C(=O)Nc3ccc(-c4nc5ccccc5[nH]4)cc3)CC2)o1`, the inhibition came out at 7.66% in assay [1], 5.18% in assay [2] and 5.81% in assay [3].
For the molecule `O=C(COc1ccc(C(=O)c2ccccc2)cc1)Nc1nccs1`, the inhibition in assay [1] is 0.24%; in assay [2] it was 0.43%; in assay [3], -3.28%.
In the same order, the values of `CCCC(C)Nc1nc(C)cc(N[C@@H](Cc2ccccc2)C(=O)Nc2ccccc2)n1` (stereo partly drawn) are 2.98%, 3.18% and 0.41%.
The like results for `COc1cccc(CNCC(C)(C)c2nc(-c3ccc(Cl)c(O)c3)c(-c3ccncc3)[nH]2)c1` were, in that order, -1.42%, -3.17% and 2.87%.
For `O=C(Nc1ccccc1-c1ccccc1)C1CCCN1C(=O)Nc1ccc(Cl)cc1` (stereo not drawn), the values for the inhibition in assay [1], in assay [2] and in assay [3] were -0.38%, -0.89% and -2.33%, respectively.
With `COc1ccc2nc(C)cc(Nc3ccc(Oc4ccc(Cl)cc4)c(Cl)c3)c2c1`, the values for the inhibition in assay [1], in assay [2] and in assay [3] were 7.89%, 6.68% and 2.63%, respectively.
On to `O=C(NC1CCCc2ccccc21)[C@@H]1CCCN1C(=O)c1ccc(O)c(-c2ccc(Cl)c(Cl)c2)c1` (stereo partly drawn), for which the inhibition is 0.06% in assay [1], -0.61% in assay [2] and -0.01% in assay [3].
For the molecule `Nc1nc(N)c2c(ccc3c2ccn3CCCC2CCCNC2)n1` (stereo not drawn), the values for the inhibition in assay [1], in assay [2] and in assay [3] were 0.22%, -0.13% and 1.44%, respectively.
For `CCC(C)(CC)C(=O)n1ncc2c3c(N)nc(N)nc3ccc21`, the inhibition in assay [1] amounted to 65.8%; in assay [2] it was 79.2%; in assay [3], 58.6%.
Regarding `CNCCNCc1cccc(-c2ccc(-c3nc4cc(C(F)(F)F)ccc4[nH]3)s2)c1`, the results for the inhibition in assay [1], in assay [2] and in assay [3] were 2.35%, 3.82% and 1.39%, respectively.
The like results for `COc1ccc2c(=NN=Cc3ccncc3)cc(C)[nH]c2c1` were, in that order, 4.05%, 3.94% and 3.63%.
`COc1ccc2nc(-c3cc(-c4ccc(NC(C)=O)cc4)cnc3N)[nH]c2c1`: the inhibition in assay [1] is 3.72%; in assay [2] it was 4.61%; in assay [3], 2.87%.
The like results for `COc1ccc(C(=O)CCc2ccc(O)cc2)cc1` were, in that order, 1.26%, 1.48% and 2.43%.
The like results for `Cc1nnc(-c2cccc(Nc3ccnc4cc(-c5nccs5)ccc34)c2)o1` were, in that order, 11.2%, 11.8% and 9.75%.
For `COc1ccccc1-c1ccc(CNC(=O)C(CN2CCN(C)CC2)c2ccccc2)cc1` (stereo not drawn), the results for the inhibition in assay [1], in assay [2] and in assay [3] were 2.94%, 1.12% and 2.44%, respectively.
In the same order, the values of `Cc1cc(-c2nc3ccc(N4CCN(C)CC4)cc3[nH]2)nn1Cc1cc(Cl)ccc1OCC(C)C` are 1%, 1.76% and 0.44%.
In the same order, the values of `COc1ccc2nccc([C@@H](O)CN3CCC(NC(=O)c4ccc(C5(C(F)(F)F)N=N5)cc4)CC3)c2c1` are 14.3%, 24.5% and 40.7%.
The like results for `CN(C)CCCN1CCN(Cc2ccc(-c3ccc(-c4nc5ccccc5[nH]4)s3)cc2)CC1` were, in that order, 11.2%, 8.38% and 12.1%.
Consider `C=CCC(C(=O)Nc1ccnc2ccc(OC)cc12)C1CCN(CCCCCCC)CC1` (stereo not drawn), for which the inhibition turned out to be 1.74% in assay [1], 1.29% in assay [2] and 0.87% in assay [3].
In the same order, the values of `O=C(NCc1ccc(F)cc1)Nc1ccc(-c2ccc(-c3nc4ccccc4[nH]3)cc2)cc1` are 1.28%, -0.46% and 0.75%.
As for `CCc1c(CCNC/C=C/C=C/CNCCc2ccc(OC)c(OC)c2CC)ccc(OC)c1OC`, the results for the inhibition in assay [1], in assay [2] and in assay [3] were 3.5%, 0.39% and 1.71%, respectively.
With `COc1cc(NC(=O)N2CCc3ccc(OCCN(C(C)C)C(C)C)cc32)cc(C(F)(F)F)c1`, the figures for the inhibition in assay [1], in assay [2] and in assay [3] were 1.98%, 1.73% and 2.06%, respectively.
The like results for `c1ccc(Oc2ccc(Nc3nncc4ccccc34)cc2)cc1` were, in that order, 1.62%, 0.25% and -4.56%.
Consider `Cc1ccc(-c2ccc3c(c2)C=C(C(=O)NCC2CCN(CC4CCN(C(=O)/C=C/c5ccc(Cl)c(Cl)c5)CC4)CC2)CCC3)cc1`, for which the inhibition in assay [1] is 1.1%; in assay [2] it was 0.59%; in assay [3], -0.85%.
The like results for `CN(CCN)Cc1cccc(-c2cccc(-c3nc4cc(F)ccc4[nH]3)c2)c1` were, in that order, 1.11%, 1.79% and -1.76%.
In the same order, the values of `N=C(N)Nc1nc(-c2ccc(NC(=N)N3CCC[C@H]3CN3CCCC3)cc2)cs1` are -0.01%, -0.2% and -0.7%.
